# Assay results from the supplement of paper PMC10849652.
# Targets with a hit are over-represented here; the source holds about 7,900 in all. About 0.6% of all pairs of compound and target were hits. Unmarked numbers belong to inactive results.
# Experiments:
# Experiment in all cases: log2 fold change, soluble protein after heating vs DMSO (PISA); higher = thermal stabilisation; K562 cells, 10 uM, 30 min; active = over 0.2 and 3.5 SD of the protein, either way, in both replicates (recomputed)
# [1] = compound: COC1=CC=C(C=C1)CN2C=CC3=C2C=C(C=C3)C(=O)NO
# Summary of the method: (§1)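 For each measurement, 10 μM compound was applied for 30 min to K562 cells at 2×10^6 cells/mL. Aliquots were heated for 3 min across 48°C-58°C, pooled, and extracted in PBS with 0.5% NP-40 at 4°C; the supernatant after 21,000xg for 90 min was soluble protein. This was quantified by TMTpro 16plex LC-MS/MS with channel sums equalised, and thermal stability was reported relative to control samples from duplicates, on a log2 fold-change scale.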
# filanesib = compound: CON(C)C(=O)N1N=C(c2cc(F)ccc2F)S[C@@]1(CCCN)c1ccccc1 [filanesib]
# Summary of the method: as §1
# zotarolimus = compound: CO[C@H]1C[C@@H]2CC[C@@H](C)[C@@](O)(O2)C(=O)C(=O)N2CCCC[C@H]2C(=O)O[C@H]([C@H](C)C[C@@H]2CC[C@H](n3cnnn3)[C@H](OC)C2)CC(=O)[C@H](C)/C=C(\C)[C@@H](O)[C@@H](OC)C(=O)[C@H](C)C[C@H](C)/C=C/C=C/C=C/1C [zotarolimus]
# Summary of the method: as §1
# idasanutlin = compound: COc1cc(C(=O)O)ccc1NC(=O)[C@@H]1N[C@@H](CC(C)(C)C)[C@](C#N)(c2ccc(Cl)cc2F)[C@H]1c1cccc(Cl)c1F [idasanutlin]
# Summary of the method: as §1
# alisertib = compound: COc1cc(Nc2ncc3c(n2)-c2ccc(Cl)cc2C(c2c(F)cccc2OC)=NC3)ccc1C(=O)O [alisertib]
# Summary of the method: as §1
# [2] = compound: COc1cc2nc(-c3cc(F)ccc3O)nc(N[C@@H]3CNC[C@H]3C(C)(C)O)c2cc1OC
# Summary of the method: as §1
# gefitinib = compound: COc1cc2ncnc(Nc3ccc(F)c(Cl)c3)c2cc1OCCCN1CCOCC1 [gefitinib]
# Summary of the method: as §1
# [3] = compound: COc1cccc2cc(-c3nc([C@H]4CC[C@H](C(=O)O)CC4)n4ncnc(N)c34)[nH]c12
# Summary of the method: as §1
# lapatinib = compound: CS(=O)(=O)CCNCc1ccc(-c2ccc3ncnc(Nc4ccc(OCc5cccc(F)c5)c(Cl)c4)c3c2)o1 [lapatinib]
# Summary of the method: as §1
# pictilisib = compound: CS(=O)(=O)N1CCN(Cc2cc3nc(-c4cccc5[nH]ncc45)nc(N4CCOCC4)c3s2)CC1 [pictilisib]
# Summary of the method: as §1
# [4] = compound: CS(=O)(=O)c1ccc(-c2cnc(N)c(C(=O)Nc3ccccc3)n2)cc1
# Summary of the method: as §1
# crizotinib = compound: C[C@@H](Oc1cc(-c2cnn(C3CCNCC3)c2)cnc1N)c1c(Cl)ccc(F)c1Cl [crizotinib]
# Summary of the method: as §1
# [5] = compound: C[C@@H]1COCCN1C2=NC(=NC(=C2)C3(CC3)S(=O)(=O)C)C4=C5C=CNC5=CC=C4
# Summary of the method: as §1
# [6] = compound: C[C@H](C1=CC=C(C=C1)C(=O)NC2=C3C=CNC3=NC=C2)N
# Summary of the method: as §1
# duvelisib = compound: C[C@H](Nc1ncnc2nc[nH]c12)c1cc2cccc(Cl)c2c(=O)n1-c1ccccc1 [duvelisib]
# Summary of the method: as §1
# gandotinib = compound: Cc1cc(Nc2cc(CN3CCOCC3)c3nc(C)c(Cc4ccc(Cl)cc4F)n3n2)n[nH]1 [gandotinib]
# Summary of the method: as §1
# tozasertib = compound: Cc1cc(Nc2cc(N3CCN(C)CC3)nc(Sc3ccc(NC(=O)C4CC4)cc3)n2)n[nH]1 [tozasertib]
# Summary of the method: as §1
# [7] = compound: Cc1cc(SCc2sc(-c3ccc(C(F)(F)F)cc3)nc2C)ccc1OCC(=O)O
# Summary of the method: as §1
# doramapimod = compound: Cc1ccc(-n2nc(C(C)(C)C)cc2NC(=O)Nc2ccc(OCCN3CCOCC3)c3ccccc23)cc1 [doramapimod]
# Summary of the method: as §1
# ispinesib = compound: Cc1ccc(C(=O)N(CCCN)[C@@H](c2nc3cc(Cl)ccc3c(=O)n2Cc2ccccc2)C(C)C)cc1 [ispinesib]
# Summary of the method: as §1
# UniProt Q12905, sequence (Q12905 whole entry, looked up): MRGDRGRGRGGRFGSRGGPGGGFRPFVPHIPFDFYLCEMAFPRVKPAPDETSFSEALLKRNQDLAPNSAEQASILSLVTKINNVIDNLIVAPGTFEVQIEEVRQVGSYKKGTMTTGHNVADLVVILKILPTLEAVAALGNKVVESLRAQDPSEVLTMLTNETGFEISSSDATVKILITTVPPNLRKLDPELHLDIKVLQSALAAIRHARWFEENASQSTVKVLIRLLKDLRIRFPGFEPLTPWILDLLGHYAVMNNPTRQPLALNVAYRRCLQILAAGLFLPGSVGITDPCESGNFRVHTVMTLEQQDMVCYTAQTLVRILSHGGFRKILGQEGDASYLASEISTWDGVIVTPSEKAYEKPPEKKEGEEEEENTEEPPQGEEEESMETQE
# UniProt Q14693, sequence (Q14693 whole entry, looked up): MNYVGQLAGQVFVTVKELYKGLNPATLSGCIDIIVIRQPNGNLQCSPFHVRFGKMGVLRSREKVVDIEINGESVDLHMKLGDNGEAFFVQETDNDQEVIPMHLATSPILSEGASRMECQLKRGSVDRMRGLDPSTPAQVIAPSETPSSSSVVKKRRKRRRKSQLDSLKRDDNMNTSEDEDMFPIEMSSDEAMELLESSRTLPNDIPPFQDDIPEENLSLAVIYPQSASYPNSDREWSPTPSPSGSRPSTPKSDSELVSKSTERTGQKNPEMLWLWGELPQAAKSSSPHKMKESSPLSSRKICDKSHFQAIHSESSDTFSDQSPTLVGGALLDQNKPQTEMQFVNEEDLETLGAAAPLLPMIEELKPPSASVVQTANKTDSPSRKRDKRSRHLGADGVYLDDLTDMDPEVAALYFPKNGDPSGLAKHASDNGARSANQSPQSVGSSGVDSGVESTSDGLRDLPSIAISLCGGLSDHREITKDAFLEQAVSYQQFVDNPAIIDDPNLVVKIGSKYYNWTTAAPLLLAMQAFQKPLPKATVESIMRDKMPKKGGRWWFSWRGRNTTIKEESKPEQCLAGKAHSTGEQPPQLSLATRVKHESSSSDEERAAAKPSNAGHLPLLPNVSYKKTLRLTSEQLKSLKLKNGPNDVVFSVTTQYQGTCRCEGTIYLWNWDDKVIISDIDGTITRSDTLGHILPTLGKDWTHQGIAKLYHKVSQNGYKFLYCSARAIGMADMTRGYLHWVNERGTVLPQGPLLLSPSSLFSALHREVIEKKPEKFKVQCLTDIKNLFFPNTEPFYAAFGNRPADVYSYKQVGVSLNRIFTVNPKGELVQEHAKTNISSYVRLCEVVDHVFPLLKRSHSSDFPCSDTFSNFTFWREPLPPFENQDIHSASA
# UniProt P18065, sequence (P18065 whole entry, looked up): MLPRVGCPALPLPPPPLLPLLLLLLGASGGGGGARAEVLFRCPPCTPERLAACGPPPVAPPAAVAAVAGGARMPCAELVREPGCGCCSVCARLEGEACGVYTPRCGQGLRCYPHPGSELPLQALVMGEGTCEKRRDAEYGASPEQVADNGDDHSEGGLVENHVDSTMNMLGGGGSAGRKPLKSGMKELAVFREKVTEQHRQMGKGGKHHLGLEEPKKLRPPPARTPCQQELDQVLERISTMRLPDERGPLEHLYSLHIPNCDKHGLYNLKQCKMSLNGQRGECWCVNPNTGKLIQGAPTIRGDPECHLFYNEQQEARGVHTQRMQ
# UniProt P49137, sequence (P49137 whole entry, looked up): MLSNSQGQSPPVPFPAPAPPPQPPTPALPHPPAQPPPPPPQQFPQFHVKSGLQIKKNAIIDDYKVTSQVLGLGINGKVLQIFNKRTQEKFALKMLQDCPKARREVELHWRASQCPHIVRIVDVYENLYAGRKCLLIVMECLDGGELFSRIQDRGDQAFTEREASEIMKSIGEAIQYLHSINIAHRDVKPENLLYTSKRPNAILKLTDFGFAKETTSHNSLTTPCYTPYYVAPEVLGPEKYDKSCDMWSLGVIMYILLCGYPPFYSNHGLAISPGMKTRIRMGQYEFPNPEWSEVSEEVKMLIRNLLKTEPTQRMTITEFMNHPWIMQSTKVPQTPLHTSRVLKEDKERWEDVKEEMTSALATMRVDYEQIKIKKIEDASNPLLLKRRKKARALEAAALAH
# UniProt Q71RC2, sequence (Q71RC2 whole entry, looked up): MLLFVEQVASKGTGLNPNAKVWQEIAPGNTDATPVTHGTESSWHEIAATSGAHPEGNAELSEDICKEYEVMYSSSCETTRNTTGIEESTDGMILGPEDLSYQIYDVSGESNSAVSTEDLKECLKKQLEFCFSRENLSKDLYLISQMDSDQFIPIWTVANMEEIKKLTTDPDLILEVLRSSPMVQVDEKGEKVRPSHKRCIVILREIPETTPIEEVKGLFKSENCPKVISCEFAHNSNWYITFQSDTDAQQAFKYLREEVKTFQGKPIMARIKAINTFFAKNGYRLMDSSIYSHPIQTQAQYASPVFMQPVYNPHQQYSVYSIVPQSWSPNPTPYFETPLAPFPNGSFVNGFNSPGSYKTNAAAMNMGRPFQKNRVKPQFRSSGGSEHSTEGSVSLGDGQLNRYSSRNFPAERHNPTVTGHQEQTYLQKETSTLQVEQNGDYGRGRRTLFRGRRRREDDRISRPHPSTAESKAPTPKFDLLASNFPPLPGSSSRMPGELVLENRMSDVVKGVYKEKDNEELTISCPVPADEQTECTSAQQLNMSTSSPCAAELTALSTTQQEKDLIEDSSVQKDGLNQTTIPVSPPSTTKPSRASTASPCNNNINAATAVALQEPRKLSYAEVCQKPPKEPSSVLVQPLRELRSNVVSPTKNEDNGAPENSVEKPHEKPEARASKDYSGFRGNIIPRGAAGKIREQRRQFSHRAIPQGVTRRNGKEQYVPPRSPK
# UniProt P01116, sequence (P01116 whole entry, looked up): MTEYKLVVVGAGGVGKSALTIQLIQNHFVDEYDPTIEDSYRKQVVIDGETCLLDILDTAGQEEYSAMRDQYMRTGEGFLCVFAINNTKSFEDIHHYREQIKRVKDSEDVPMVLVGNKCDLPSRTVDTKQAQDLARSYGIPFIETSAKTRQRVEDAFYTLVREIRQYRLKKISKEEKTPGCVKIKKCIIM
# UniProt P46734, sequence (P46734 whole entry, looked up): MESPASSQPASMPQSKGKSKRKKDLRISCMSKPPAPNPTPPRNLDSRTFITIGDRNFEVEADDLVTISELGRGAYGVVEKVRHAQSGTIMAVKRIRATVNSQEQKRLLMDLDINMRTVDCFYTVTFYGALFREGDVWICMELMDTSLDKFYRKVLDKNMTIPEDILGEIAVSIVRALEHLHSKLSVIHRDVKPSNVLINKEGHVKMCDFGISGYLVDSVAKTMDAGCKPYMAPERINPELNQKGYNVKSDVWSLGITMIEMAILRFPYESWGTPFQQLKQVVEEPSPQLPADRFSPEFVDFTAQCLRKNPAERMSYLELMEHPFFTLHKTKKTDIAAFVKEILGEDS
Target,log2 fold change [1],log2 fold change (filanesib),log2 fold change (zotarolimus),log2 fold change (idasanutlin),log2 fold change (alisertib),log2 fold change [2],log2 fold change (gefitinib),log2 fold change [3],log2 fold change (lapatinib),log2 fold change (pictilisib),log2 fold change [4],log2 fold change (crizotinib),log2 fold change [5],log2 fold change [6],log2 fold change (duvelisib),log2 fold change (gandotinib),log2 fold change (tozasertib),log2 fold change [7],log2 fold change (doramapimod),log2 fold change (ispinesib)
IWS1 (UniProt Q96ST2),0.007,-0.013,-0.006,-0.105,-0.068,0.124,-0.055,0.055,-0.077,-0.011,0.077,0.146,0.132,0.119,0.028,0.108,0.058,0.062,-0.134,0.061
MAPKAPK2 (UniProt P49137),0.066,-0.06,-0.012,-0.054,-0.03,0.118,0.11,0.01,-0.025,0.023,-0.032,-0.082,0.035,-0.019,0.006,-0.066,-0.018,0.006,0.147,-0.003
LARP4 isoform 4 (UniProt Q71RC2),0.005,0.111,-0.007,0.071,-0.045,-0.159,0.01,-0.125,0.054,-0.068,-0.027,-0.098,-0.308 (active),0.177,-0.075,0,0.017,0.06,0.104,-0.237
MAP2K3 isoform 3 (UniProt P46734),0.076,0.01,-0.018,-0.019,0.152,0.166,-0.086,-0.022,-0.079,0.07,0.054,-0.049,-0.068,0.043,0.091,-0.001,0.005,-0.007,0.012,-0.02
LPIN1 isoform 7 (UniProt Q14693),-0.079,0.047,-0.048,-0.03,0.046,0.017,-0.018,-0.041,-0.101,-0.035,0,-0.184,-0.034,0.031,-0.052,-0.079,-0.021,-0.043,0.067,-0.037
KRAS isoform 2 (UniProt P01116),0.01,0.005,-0.033,0.099,0.029,0.037,0.015,0.033,-0.009,0.046,0.03,0.024,-0.016,0.019,-0.084,-0.05,-0.079,-0.018,-0.019,-0.09
ILF2 (UniProt Q12905),0.086,0.101,-0.024,0.084,-0.146,0.068,-0.045,-0.08,0.101,-0.035,-0.168,-0.164,-0.153,0.206,-0.126,0.07,-0.024,0.022,0.063,0.038
IGFBP2 (UniProt P18065),0.117,-0.238,-0.846 (active),0.439,0.11,-0.056,-0.228,0.363,-0.025,-0.252,-0.205,-0.297,-0.051,-0.189,0.173,-0.475,-0.083,0.026,-0.305,-0.482
